Some targets named below: hnRNP K(3) (Homo sapiens, UniProt P61978); TAF15 (Homo sapiens, UniProt Q92804); RED1(2)/ADARB1 (Homo sapiens, UniProt P78563).
What all share (test): protein domain microarray probed with biotinylated miRNA; Domain array: 20 mM Tris-HCl pH 7.4, 200 mM KCl, 0.2 mM EDTA, 0.05% NP40, 2 ug/ul heparin, overnight 4 C. ORF array: PBS pH 7.0 with RNase inhibitor, 100 ng RNA; high values mean tight binding
Common to all, as to conditions: ssRNA

The target of another test is T1, RBM35A (Homo sapiens, UniProt Q6NXG1).
T1 sequence: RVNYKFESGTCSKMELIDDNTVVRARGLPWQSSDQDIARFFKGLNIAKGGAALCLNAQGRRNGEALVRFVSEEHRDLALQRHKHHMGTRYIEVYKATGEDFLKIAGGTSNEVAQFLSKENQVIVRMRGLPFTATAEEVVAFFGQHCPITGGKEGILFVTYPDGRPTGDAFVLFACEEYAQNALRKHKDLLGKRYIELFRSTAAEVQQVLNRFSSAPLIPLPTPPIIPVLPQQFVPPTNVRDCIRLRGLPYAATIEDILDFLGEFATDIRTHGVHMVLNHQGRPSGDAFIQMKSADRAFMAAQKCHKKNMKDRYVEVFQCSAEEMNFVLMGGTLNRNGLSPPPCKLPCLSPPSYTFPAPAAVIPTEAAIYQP

Another test has as its target T2, RKHD2(1-2) (Homo sapiens, UniProt Q5U5Q3).
T2 sequence: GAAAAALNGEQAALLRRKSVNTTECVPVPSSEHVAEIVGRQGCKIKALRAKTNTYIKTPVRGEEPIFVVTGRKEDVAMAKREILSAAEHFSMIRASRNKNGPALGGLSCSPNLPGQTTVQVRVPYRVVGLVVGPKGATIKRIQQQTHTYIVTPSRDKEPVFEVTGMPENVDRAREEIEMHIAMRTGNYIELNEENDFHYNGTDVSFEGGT

The next test has as its target T3, RBM35B (Homo sapiens, UniProt Q9H6T0).
T3 sequence: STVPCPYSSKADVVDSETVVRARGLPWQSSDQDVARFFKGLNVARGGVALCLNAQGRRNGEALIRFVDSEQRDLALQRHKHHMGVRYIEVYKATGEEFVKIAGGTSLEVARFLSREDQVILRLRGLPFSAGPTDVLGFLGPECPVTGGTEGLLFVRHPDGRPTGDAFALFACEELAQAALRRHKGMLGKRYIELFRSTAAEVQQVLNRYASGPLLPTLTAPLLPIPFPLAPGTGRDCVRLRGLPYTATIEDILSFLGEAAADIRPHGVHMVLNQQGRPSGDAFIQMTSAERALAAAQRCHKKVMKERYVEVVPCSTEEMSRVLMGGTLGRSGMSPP

The next test has as its target T4, RBM6 (Homo sapiens, UniProt P78332).
T4 sequence: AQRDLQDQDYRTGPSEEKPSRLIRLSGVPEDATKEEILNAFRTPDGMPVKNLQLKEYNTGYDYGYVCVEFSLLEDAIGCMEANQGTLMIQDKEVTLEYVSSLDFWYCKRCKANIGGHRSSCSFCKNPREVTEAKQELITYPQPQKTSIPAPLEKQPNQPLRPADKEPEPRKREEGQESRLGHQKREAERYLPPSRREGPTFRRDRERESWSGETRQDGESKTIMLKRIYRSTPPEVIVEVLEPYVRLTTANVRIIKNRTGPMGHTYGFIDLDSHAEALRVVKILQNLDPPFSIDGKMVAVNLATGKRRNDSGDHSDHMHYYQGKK

The target in a further test is T5, RBM23 (Homo sapiens, UniProt Q86U06).
T5 sequence: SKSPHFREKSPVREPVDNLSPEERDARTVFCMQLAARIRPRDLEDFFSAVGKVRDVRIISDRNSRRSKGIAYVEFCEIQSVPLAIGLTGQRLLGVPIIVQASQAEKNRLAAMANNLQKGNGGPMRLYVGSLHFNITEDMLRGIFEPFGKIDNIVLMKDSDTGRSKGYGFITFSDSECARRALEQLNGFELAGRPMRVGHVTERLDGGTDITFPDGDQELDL

The target in the next test is T6, KHDRBS2 (Homo sapiens, UniProt Q5VWX1).
T6 sequence: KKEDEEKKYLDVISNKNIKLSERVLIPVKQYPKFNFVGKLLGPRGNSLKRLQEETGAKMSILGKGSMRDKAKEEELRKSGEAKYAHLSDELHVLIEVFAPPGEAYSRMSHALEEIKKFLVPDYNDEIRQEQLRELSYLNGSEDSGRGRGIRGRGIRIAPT

A further test has as its target T7, RBM12B(1-3) (Homo sapiens, UniProt Q8IXT5).
T7 sequence: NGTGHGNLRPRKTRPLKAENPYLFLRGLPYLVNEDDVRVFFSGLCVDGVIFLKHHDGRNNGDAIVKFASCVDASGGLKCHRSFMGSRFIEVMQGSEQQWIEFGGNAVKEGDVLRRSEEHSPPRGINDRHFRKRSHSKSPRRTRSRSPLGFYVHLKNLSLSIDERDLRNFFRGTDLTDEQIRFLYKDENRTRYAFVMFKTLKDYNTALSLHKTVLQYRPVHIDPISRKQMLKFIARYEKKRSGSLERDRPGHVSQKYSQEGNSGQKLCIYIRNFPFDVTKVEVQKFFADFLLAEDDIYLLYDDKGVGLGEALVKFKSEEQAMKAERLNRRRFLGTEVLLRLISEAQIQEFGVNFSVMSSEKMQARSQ

hnRNP K(3), sequence (P61978 369-463): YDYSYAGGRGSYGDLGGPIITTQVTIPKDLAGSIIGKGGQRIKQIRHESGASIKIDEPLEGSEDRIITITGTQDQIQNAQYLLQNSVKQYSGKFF
TAF15, sequence (Q92804 215-340): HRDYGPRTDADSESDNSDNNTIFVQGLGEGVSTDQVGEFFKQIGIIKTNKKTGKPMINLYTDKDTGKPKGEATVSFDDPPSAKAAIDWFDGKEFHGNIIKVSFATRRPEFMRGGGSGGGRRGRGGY

For the sequence UGAGGUAGUAGGUUGUGUGGUU, the binding signal with hnRNP K(3) was 291 ± 3.08 fluorescence intensity; with RBM35A, 1439 ± 11.1 fluorescence intensity; with RKHD2(1-2) it was 680.7 ± 1.67 fluorescence intensity; in the test with RBM35B it was 287 ± 29.8 fluorescence intensity; with TAF15, 662 ± 122 fluorescence intensity; with RBM6, 453 ± 28.5 fluorescence intensity. Also, the binding signal with RBM23 was found to be 678.5 ± 0.919 fluorescence intensity; with KHDRBS2, 1190 ± 18.7 fluorescence intensity; with RBM12B(1-3), 329 ± 27.9 fluorescence intensity; with RED1(2)/ADARB1, 143.2 ± 0.375 fluorescence intensity.

For CAGUGCAAUGAUGAAAGGGCAU, the binding signal came out at 294 ± 10.8 fluorescence intensity with hnRNP K(3); 1310 ± 17.7 fluorescence intensity in the test with RBM35A; 486 ± 53.7 fluorescence intensity in the test with RKHD2(1-2); 135 ± 1.71 fluorescence intensity with RBM35B; 104 ± 15.9 fluorescence intensity in the test with TAF15; 107 ± 6.4 fluorescence intensity with RBM6. Besides, the binding signal in the test with RBM23 is 199 ± 29.6 fluorescence intensity; in the test with KHDRBS2 it was 1440 ± 198 fluorescence intensity; with RBM12B(1-3) it was 194 ± 28.6 fluorescence intensity; with RED1(2)/ADARB1, 68.1 ± 3.97 fluorescence intensity.

For the sequence UGAGGUAGUAGGUUGUAUGGUU, the binding signal came out at 199 ± 15.1 fluorescence intensity with hnRNP K(3); 1320 ± 26.9 fluorescence intensity in the test with RBM35A; 733 ± 12 fluorescence intensity with RKHD2(1-2); 193.1 ± 0.566 fluorescence intensity with RBM35B; 588 ± 28.9 fluorescence intensity with TAF15; 550 ± 31 fluorescence intensity with RBM6. Besides, the binding signal is 843 ± 102 fluorescence intensity with RBM23, 842 ± 171 fluorescence intensity in the test with KHDRBS2, 324 ± 46.5 fluorescence intensity with RBM12B(1-3) and 87.6 ± 3.8 fluorescence intensity with RED1(2)/ADARB1.

For the sequence UGAGGUAGUAGGUUGUAUAGUU, the binding signal in the test with hnRNP K(3) stood at 52.1 ± 3.1 fluorescence intensity; in the test with RBM35A it was 521 ± 7.45 fluorescence intensity; in the test with RKHD2(1-2), 509.4 ± 2.09 fluorescence intensity; with RBM35B it was 31.4 ± 1.56 fluorescence intensity; with TAF15 it was 54.7 ± 13.8 fluorescence intensity; in the test with RBM6, 20.3 ± 1.75 fluorescence intensity. Also, the binding signal is 162.15 ± 0.134 fluorescence intensity with RBM23, 388 ± 52.1 fluorescence intensity with KHDRBS2, 44.5 ± 1.46 fluorescence intensity with RBM12B(1-3) and 25 ± 0.453 fluorescence intensity in the test with RED1(2)/ADARB1.

On to AGAGGUAGUAGGUUGCAUAGUU, for which the binding signal with hnRNP K(3) worked out at 181 ± 4.45 fluorescence intensity; with RBM35A it was 2590 ± 119 fluorescence intensity; with RKHD2(1-2), 874 ± 10.7 fluorescence intensity; with RBM35B, 170 ± 4.31 fluorescence intensity; with TAF15, 299 ± 23.1 fluorescence intensity; in the test with RBM6, 491 ± 28 fluorescence intensity. Further, the binding signal with RBM23 stood at 644 ± 79.1 fluorescence intensity; in the test with KHDRBS2 it was 1300 ± 14.4 fluorescence intensity; with RBM12B(1-3), 274 ± 48.6 fluorescence intensity; in the test with RED1(2)/ADARB1 it was 73.3 ± 1.94 fluorescence intensity.

UAGCUUAUCAGACUGAUGUUGA: the binding signal with hnRNP K(3) was found to be 79.6 ± 1.76 fluorescence intensity; with RBM35A it was 26.4 ± 2.09 fluorescence intensity; with RKHD2(1-2), 234 ± 5.59 fluorescence intensity; in the test with RBM23, 26.5 ± 5.48 fluorescence intensity; in the test with KHDRBS2 it was 463 ± 19.2 fluorescence intensity.

Values taken from PMC11574364.
